Drawing on PubChem BioAssay (NCATS), this text covers max response, outcome and Potency for 12 compounds.

One experiment relates to CRL-7250. In words: Cytotoxic Profiling of Annotated Libraries Using Quantitative High-Throughput Screening (AID 1296008). Further: nearly all actives have a fitted effect of over 60% in size. Further: potency means the concentration at half of the fitted maximal effect. On max response: on the % scale 0 is the no-effect control and ±100 the full control effect. To be noted: Five cell lines viability, CellTiter-Glo ATP luminescence, 48-72 h; max response: stronger effect = lower value. The method, boiled down: (§1)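 Cells exposed to compounds for 48 or 72 hr at 37 degrees Celsius. Viability read as ATP-coupled luminescence with CellTiter-Glo after 10 min at room temperature.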

In another experiment the test system is HEK293. Described as above. To be noted: Five cell lines viability, CellTiter-Glo ATP luminescence, 48-72 h; max response: stronger effect = lower value. In a few lines: as §1
A general note: ATP-based viability assays read luminescence as a measure of living cells.

Another experiment deals with HaCat. Described as above. To be noted: Five cell lines viability, CellTiter-Glo ATP luminescence, 48-72 h; max response: stronger effect = lower value. In a few lines:
as §1

A further experiment relates to KB-3-1. The description is as above. To be noted: Five cell lines viability, CellTiter-Glo ATP luminescence, 48-72 h; max response: stronger effect = lower value. The method, boiled down: as §1
Experiment [1] has as its system NIH3T3. The description is as above. To be noted: Five cell lines viability, CellTiter-Glo ATP luminescence, 48-72 h; max response: stronger effect = lower value. In a few lines:
as §1

Experiment [2] relates to NIH3T3. Briefly: qHTS assay to identify novel small-molecules to repurpose for Merkel cell carcinoma treatment (AID 1296009). Further: nearly all actives have a fitted effect of over 60% in size. To be noted: MCC and control cell lines, CellTiter-Glo viability, 72 h; at 44.8 µM (top of the series) unless noted. The method, boiled down:
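Dose-response viability screen; 72 hr exposure at 37 degree celsius; CellTiter-Glo added, 10 min room temperature, luminescence read; RLUs scaled between no-cell and DMSO wells.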
(In general: qHTS replaces the single test concentration by a dilution series.)

A further experiment relates to C33A. In words: Primary qHTS to identify gynecologic anti-cancer compounds using libraries of approved drugs and bioactive compounds (AID 1345084). Further: nearly all actives have a fitted effect of over 55% in size. Further: potency means the concentration at half of the fitted maximal effect. To be noted: Gynecologic cancer cell panel viability, ATPlite luminescence, 48 h; series mostly up to 57.5 µM. In a few lines:
(§2)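 Five-concentration response, 48 h; readout is ATP-driven luciferase luminescence.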

The test system of a further experiment is CAOV3. The description is as above. To be noted: Gynecologic cancer cell panel viability, ATPlite luminescence, 48 h; series mostly up to 57.5 µM. The method, boiled down: as §2
For a further experiment, the system named is CASKI. The experiment is described as above. To be noted: Gynecologic cancer cell panel viability, ATPlite luminescence, 48 h; series mostly up to 57.5 µM. The method, boiled down: as §2
A further experiment concerns Es-2. Described as above. To be noted: Gynecologic cancer cell panel viability, ATPlite luminescence, 48 h; series mostly up to 57.5 µM. The method, boiled down:
as §2

In a further experiment the test system is HeLa. Described as above. To be noted: Gynecologic cancer cell panel viability, ATPlite luminescence, 48 h; series mostly up to 57.5 µM. The method, boiled down: as §2
The test system of a further experiment is Hek293T. The experiment is described as above. To be noted: Gynecologic cancer cell panel viability, ATPlite luminescence, 48 h, control line for the selectivity index; series mostly up to 57.5 µM. In a few lines: as §2
For the next experiment, the system named is JEG-3. Described as above. To be noted: Gynecologic cancer cell panel viability, ATPlite luminescence, 48 h; series mostly up to 57.5 µM. In a few lines:
as §2

A further experiment deals with OV90. The description is as above. To be noted: Gynecologic cancer cell panel viability, ATPlite luminescence, 48 h; series mostly up to 57.5 µM. The method, boiled down: as §2

Molecules are shown by their SMILES. Inconclusive results are not listed. Values without a mark were called inactive. Calls of active or inactive are those of the source. The call rests on the fitted dose curve; in most records, active means well fitted curve in the direction sought with a large enough effect; inconclusive means small, poorly fitted or top-dose-only effect, or another doubt; inactive means no such curve, though single readings can be large; an effect the other way counts as inactive or inconclusive.

For the compound `COC(=O)[C@]1(C)CCC[C@@]2(C)[C@@H]3CC[C@@H]4C[C@@]3(CC[C@@H]21)C[C@H]4C(=O)O`, the max response in the experiment on CRL-7250 is -6.63%; in the experiment with HEK293 it was 0.134%; in the experiment with HaCat it was 0.436%; in the experiment on KB-3-1, 9.78%. Also, the outcome with NIH3T3 [1], with NIH3T3 [2] and with CASKI was inactive. The Potency entry with C33A, in the experiment on CAOV3, with Es-2, in the experiment on HeLa, in the experiment on Hek293T and with JEG-3 was “inactive” throughout. Further, in the experiment on OV90, the Potency result was “inactive”.

As to `O=C(/C=C/c1ccc(O)c(O)c1)O[C@@H]1[C@@H](O)[C@H](OC2CCCCC2O)O[C@H](CO)[C@H]1O` (stereo not given in full), the max response in the experiment on CRL-7250 is 4.08%; in the experiment on HEK293, 1.79%; in the experiment on HaCat, 2.85%; in the experiment on KB-3-1, 9.07%. In addition, the outcome in the experiment with NIH3T3 [1] and in the experiment with CASKI was inactive. Also, the outcome in the experiment with NIH3T3 [2] is “inactive [at 17.4 µM]”. The Potency result with C33A, in the experiment with CAOV3, in the experiment on Es-2, in the experiment with HeLa, with Hek293T and in the experiment on JEG-3 was “inactive” throughout. Moreover, the Potency entry in the experiment with OV90 was “inactive”.

In the case of `C[C@]1(OC(=O)/C=C\c2ccc(O)cc2)C[C@@H](O)[C@]2(O)C=CO[C@@H](O[C@@H]3O[C@H](CO)[C@@H](O)[C@H](O)[C@H]3O)C12` (stereo not given in full), the max response was -13.5% in the experiment on CRL-7250, -4.97% in the experiment with HEK293 and -23.9% with HaCat. Besides, the compound was classed as inactive in the experiment on KB-3-1, in the experiment with NIH3T3 [1] and with CASKI. Moreover, the outcome in the experiment with NIH3T3 [2] was “inactive [at 17.4 µM]”. The Potency entry in the experiment with C33A, in the experiment with CAOV3, in the experiment on Es-2, in the experiment with HeLa, with Hek293T and in the experiment with JEG-3 was “inactive” throughout. Further, in the experiment with OV90, the Potency result is “inactive”.

With `O=C(/C=C/N1C[C@@H]2C[C@@H]1CN2c1ccccn1)c1ccccc1O`, the compound was called inactive in the experiment with CRL-7250, with KB-3-1, in the experiment on NIH3T3 [1], in the experiment with NIH3T3 [2] and with CASKI. In addition, the max response with HEK293 is 4.78%; in the experiment with HaCat it was 3.55%. Further, the Potency result in the experiment with C33A, with CAOV3, with Es-2, with HeLa, in the experiment with Hek293T and in the experiment on JEG-3 was “inactive” each time. For the same compound, the Potency entry in the experiment with OV90 is “inactive”.

As to `O=C(/C=C/c1ccc(O)c(O)c1)O[C@H]1[C@H](OC2CCCCC2O)O[C@H](CO)[C@@H](O)[C@@H]1O` (stereo not given in full), the max response was -3.22% in the experiment on CRL-7250, -0.453% with HEK293, -16.7% in the experiment with HaCat and -3.21% with KB-3-1. Also, the result with NIH3T3 [1] and with CASKI was inactive. For the same compound, the outcome in the experiment on NIH3T3 [2] was “inactive [at 17.4 µM]”. Besides, the Potency entry in the experiment with C33A, with CAOV3, in the experiment on Es-2, in the experiment on Hek293T, with JEG-3 and with OV90 was “inactive” throughout. Also, the Potency in the experiment on HeLa is 11.2 µM (active).

On to `Cc1nc2cc(-c3cc(F)cc(C#N)c3)ccc2s1`, for which the max response in the experiment with CRL-7250 is -5.31%; in the experiment on HEK293, -12.9%; in the experiment on HaCat, -10.9%; in the experiment with KB-3-1, 0.518%. In addition, the call in the experiment on NIH3T3 [1], with NIH3T3 [2] and with CASKI was inactive. Besides, the Potency entry in the experiment on C33A, with CAOV3, in the experiment on Es-2, in the experiment on HeLa, in the experiment with Hek293T and in the experiment on JEG-3 was “inactive” each time. The Potency result in the experiment on OV90 is “inactive”.

With `C=C1C2CCC3C(CCC4[C@@]3(C)CCC[C@@]4(C)C(=O)O)(C2)[C@@H]1OC(=O)/C(C)=C\C` (stereo not given in full), the max response with CRL-7250 was -44.5%; with HEK293, -104%; with HaCat it was -0.634%; in the experiment with KB-3-1, 2.48%. Further, the outcome in the experiment with NIH3T3 [1] and with CASKI was inactive. Further, the outcome in the experiment on NIH3T3 [2] is “inactive [at 17.4 µM]”. In addition, the Potency entry in the experiment with C33A, in the experiment on CAOV3, in the experiment with JEG-3 and in the experiment with OV90 was “inactive” throughout.

With `O=C(Nc1cc(-c2ccccc2)nn1-c1ccccc1)c1ccc([N+](=O)[O-])cc1`, the max response with CRL-7250 is -6.57%; in the experiment on HEK293, -12.1%; in the experiment on HaCat it was 1.9%; with KB-3-1 it was -7.82%. In addition, the result in the experiment with NIH3T3 [1], in the experiment on NIH3T3 [2] and in the experiment with CASKI was inactive. The Potency entry in the experiment with C33A, in the experiment with CAOV3, with Es-2, in the experiment with HeLa, in the experiment with Hek293T and in the experiment on JEG-3 was “inactive” each time. Besides, the Potency entry with OV90 is “inactive”.

Regarding `CC1(C)CC[C@]2(C(=O)O)CC[C@]3(C)C(=CCC4[C@@]5(C)CC[C@H](O[C@@H]6O[C@H](C(=O)O)[C@@H](O)[C@H](O)[C@H]6O)C(C)(C)C5CC[C@]43C)C2C1` (stereo not given in full), the max response is -10.5% in the experiment on CRL-7250, -9.32% in the experiment on HEK293, -12.1% in the experiment on HaCat and 4.15% in the experiment with KB-3-1. Besides, the compound was classed as inactive with NIH3T3 [1] and in the experiment with CASKI. Further, the outcome in the experiment on NIH3T3 [2] is “inactive [at 17.4 µM]”. Moreover, the Potency result with C33A, in the experiment on CAOV3, with Es-2, in the experiment with HeLa, in the experiment with Hek293T and in the experiment with JEG-3 was “inactive” in each case. The Potency entry with OV90 was “inactive”.

For `O=C(NC1Cc2ccccc2N(C[C@@H](O)CO)C1=O)c1cc2cc(Cl)sc2[nH]1` (stereo not given in full), the max response in the experiment on CRL-7250 is -1.76%; in the experiment on HaCat it was -0.0172%; with KB-3-1, 3.62%. In addition, the Potency in the experiment on HEK293 was 16.4 µM (active). In addition, the outcome with NIH3T3 [1], in the experiment with NIH3T3 [2] and in the experiment with CASKI was inactive. The Potency result in the experiment with C33A, in the experiment with CAOV3, in the experiment with Es-2, in the experiment with HeLa, in the experiment on Hek293T and in the experiment on JEG-3 was “inactive” in each case. The Potency entry with OV90 was “inactive”.

As to `C/C(=C\CC/C(C)=C/CC[C@]1(C)CCc2cc(O)cc(C)c2O1)CC/C=C(\C)C(=O)O`, the max response in the experiment on CRL-7250 was 0.272%; in the experiment on HEK293, -1.65%; in the experiment on HaCat, 4.26%; in the experiment on KB-3-1, -3.09%. The outcome with NIH3T3 [1] and in the experiment on CASKI was inactive. In the experiment on NIH3T3 [2], the outcome was “inactive [at 17.4 µM]”. The Potency result with C33A, in the experiment with CAOV3, with Es-2, in the experiment with HeLa, with Hek293T and in the experiment with JEG-3 was “inactive” throughout. Also, the Potency result in the experiment on OV90 was “inactive”.

With `CC(C)[C@@](O)(c1ccc2cc(OC(F)F)c(OC(F)F)cc2c1)c1cn[nH]n1`, the max response is -0.82% in the experiment on CRL-7250, -10.2% with HEK293, -0.148% in the experiment on HaCat and 5.26% in the experiment on KB-3-1. Moreover, the result in the experiment on NIH3T3 [1], in the experiment with NIH3T3 [2] and in the experiment with CASKI was inactive. Further, the Potency entry with C33A, in the experiment on CAOV3, in the experiment on Es-2, in the experiment on HeLa, in the experiment with Hek293T and in the experiment with JEG-3 was “inactive” in each case. The Potency result in the experiment with OV90 is “inactive”.
